Experiment [1] is described as follows: NCI Yeast Anticancer Drug Screen. Data for the rad50 strain (AID 155).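 Further: 0% = growth of vehicle-only cultures of the same strain.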 Conditions: S. cerevisiae rad50 strain growth inhibition, active compounds read high. The gist of the method:
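Yeast carrying a defined DNA repair defect were exposed to test compounds, and growth was compared with vehicle-treated controls to give percent inhibition.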

A short description of experiment [2]: NCI Yeast Anticancer Drug Screen. Data for the mec2-1 strain (AID 157). Conditions: S. cerevisiae mec2-1 strain, active compounds read high. The gist of the method:
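Test agents were screened against the mec2-1 yeast strain, with defined DNA repair or cell cycle alteration. Growth was scored as inhibition against vehicle-only controls.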

Experiment [3] is described as follows: NCI Yeast Anticancer Drug Screen. Data for the sgs1 mgt1 strain (AID 161).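 Further: 0% = growth of cultures given vehicle only.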 Conditions: S. cerevisiae sgs1 mgt1 strain, active compounds read high. In outline: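 Test agents were incubated with a DNA-repair-mutant yeast strain. Growth was then read and compared against vehicle-treated controls.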
Experiment [4] can be described thus: NCI Yeast Anticancer Drug Screen. Data for the cln2 rad14 strain (AID 165).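 Further: 0% = growth equal to vehicle treated cultures.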 To be noted: S. cerevisiae cln2 rad14 strain, active compounds read high. In outline:
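Growth of compound-exposed yeast (cln2 rad14 genotype) measured and expressed as inhibition relative to vehicle.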

A short description of experiment [5]: NCI Yeast Anticancer Drug Screen. Data for the bub3 strain (AID 167). To be noted: S. cerevisiae bub3 mutant strain, active compounds read high. The gist of the method:
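Compounds were applied to a genetically altered yeast strain carrying a cell-cycle control defect. Growth inhibition was scored against vehicle-treated controls.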

Experiment [6] can be described thus: NCI Yeast Anticancer Drug Screen. Data for the mlh1 rad18 strain (AID 175). Conditions: S. cerevisiae mlh1 rad18 strain growth inhibition, active compounds read high. The gist of the method:
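In this whole-cell yeast screen, a strain with altered DNA damage repair is challenged with compound, and its growth is measured against matched vehicle-treated controls.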

Where [7] appears, read: at 5.0 µM (retest, dose inferred, filed as 0.5).
[8] abbreviates: at 50.0 µM (retest, dose inferred, filed as 5.0).

About 79,000 compounds went through this panel and 15% of them were active in at least one assay; those are over-represented in the sample as a whole. A number with no mark means an inactive call. Calls of active or inactive are those of the source. No stated cut-off is given here; in the data, active means growth inhibition above about 70%; inactive means the rest.

For the compound `CN1N=C2c3ccccc3CC[C@H]2C1c1cccc(O)c1` (stereo not given in full), the growth inhibition in experiment [1] (setting [7]) is -36%; in experiment [1] (setting [8]), 65%; in experiment [1] (at 50.0 µM), 52.7%; in experiment [2] (setting [7]), 5%; in experiment [2] (setting [8]), 34%; in experiment [2] (at 50.0 µM), 23.4%. Besides, the growth inhibition in experiment [3] (setting [7]) was -16%; in experiment [3] (setting [8]), 88% (active); in experiment [3] (at 50.0 µM), 69.2%; in experiment [4] (setting [7]), 24%; in experiment [4] (setting [8]), 83% (active); in experiment [4] (at 50.0 µM), 43.8%. Moreover, the growth inhibition was 21% in experiment [5] (setting [7]); 78% (active) in experiment [5] (setting [8]); 67.2% in experiment [5] (at 50.0 µM); -16% in experiment [6] (setting [7]); 82% (active) in experiment [6] (setting [8]); 35.9% in experiment [6] (at 50.0 µM).

Turning to `C[C@]12C[C@@H](c3ccccc3)Nc3ccccc3N1C(c1ccccc1)=NO2`, the growth inhibition was -4% in experiment [1] (setting [7]); 68% in experiment [1] (setting [8]); 61% in experiment [1] (at 50.0 µM); 10% in experiment [2] (setting [7]); 74% (active) in experiment [2] (setting [8]); 74.8% (active) in experiment [2] (at 50.0 µM). Besides, the growth inhibition is -13% in experiment [3] (setting [7]); 70% (active) in experiment [3] (setting [8]); 81% (active) in experiment [3] (at 50.0 µM); 5% in experiment [4] (setting [7]); 55% in experiment [4] (setting [8]); 37.2% in experiment [4] (at 50.0 µM). The growth inhibition in experiment [5] (setting [7]) was -7%; in experiment [5] (setting [8]), 81% (active); in experiment [5] (at 50.0 µM) it was 62%; in experiment [6] (setting [7]), -19%; in experiment [6] (setting [8]), 75% (active); in experiment [6] (at 50.0 µM), 73.5% (active).

On to `c1ccc([P+](c2ccccc2)(c2ccccc2)C2CCCCO2)cc1` (stereo not given), for which the growth inhibition in experiment [1] (setting [7]) was 17%; in experiment [1] (setting [8]) it was 74% (active); in experiment [1] (at 50.0 µM) it was 67.8%; in experiment [2] (setting [7]) it was -4%; in experiment [2] (setting [8]), 83% (active); in experiment [2] (at 50.0 µM) it was 83.2% (active). The growth inhibition was 4% in experiment [3] (setting [7]); 69% in experiment [3] (setting [8]); 35.1% in experiment [3] (at 50.0 µM); -2% in experiment [4] (setting [7]); 77% (active) in experiment [4] (setting [8]); 49.5% in experiment [4] (at 50.0 µM). The growth inhibition is 5% in experiment [5] (setting [7]); 77% (active) in experiment [5] (setting [8]); 54% in experiment [5] (at 50.0 µM); 1% in experiment [6] (setting [7]); 61% in experiment [6] (setting [8]); 81.1% (active) in experiment [6] (at 50.0 µM).

In the case of `CCCCCCCCCCCCCCCCSC(=NC)NC`, the growth inhibition in experiment [1] (setting [7]) was 89% (active); in experiment [1] (setting [8]), 99% (active); in experiment [1] (at 50.0 µM), 99.4% (active); in experiment [2] (setting [7]), 98% (active); in experiment [2] (setting [8]), 99% (active); in experiment [2] (at 50.0 µM), 99.2% (active). Also, the growth inhibition in experiment [3] (setting [7]) is 98% (active); in experiment [3] (setting [8]), 100% (active); in experiment [3] (at 50.0 µM), 99.3% (active); in experiment [4] (setting [7]), 25%; in experiment [4] (setting [8]), 99% (active); in experiment [4] (at 50.0 µM), 98.2% (active). The growth inhibition is 84% (active) in experiment [5] (setting [7]); 99% (active) in experiment [5] (setting [8]); 99.1% (active) in experiment [5] (at 50.0 µM); 67% in experiment [6] (setting [7]); 98% (active) in experiment [6] (setting [8]); 98.7% (active) in experiment [6] (at 50.0 µM).

As for `O=[N+]([O-])/C(Br)=C\c1ccc([N+](=O)[O-])cc1`, the growth inhibition in experiment [1] (setting [7]) was 19%; in experiment [1] (setting [8]), 99% (active); in experiment [1] (at 50.0 µM), 99.4% (active); in experiment [2] (setting [7]), 4%; in experiment [2] (setting [8]), 100% (active); in experiment [2] (at 50.0 µM), 96.8% (active). The growth inhibition in experiment [3] (setting [7]) is 9%; in experiment [3] (setting [8]), 100% (active); in experiment [3] (at 50.0 µM), 99.6% (active); in experiment [4] (setting [7]), 17%; in experiment [4] (setting [8]), 99% (active); in experiment [4] (at 50.0 µM), 92% (active). Besides, the growth inhibition in experiment [5] (setting [7]) is 40%; in experiment [5] (setting [8]) it was 99% (active); in experiment [5] (at 50.0 µM), 94.9% (active); in experiment [6] (setting [7]), 54%; in experiment [6] (setting [8]), 99% (active); in experiment [6] (at 50.0 µM), 99.5% (active).

On to `CNS(=O)(=O)c1ccccc1C=C(c1ccccc1)c1ccccc1`, for which the growth inhibition in experiment [1] (setting [7]) was 2%; in experiment [1] (setting [8]), 90% (active); in experiment [1] (at 50.0 µM), 93.1% (active); in experiment [2] (setting [7]), -12%; in experiment [2] (setting [8]), 93% (active); in experiment [2] (at 50.0 µM) it was 86.2% (active). Moreover, the growth inhibition was 4% in experiment [3] (setting [7]); 93% (active) in experiment [3] (setting [8]); 94% (active) in experiment [3] (at 50.0 µM); 2% in experiment [4] (setting [7]); 89% (active) in experiment [4] (setting [8]); 65.8% in experiment [4] (at 50.0 µM). For the same compound, the growth inhibition in experiment [5] (setting [7]) was -11%; in experiment [5] (setting [8]) it was 92% (active); in experiment [5] (at 50.0 µM) it was 81.8% (active); in experiment [6] (setting [7]), -2%; in experiment [6] (setting [8]), 91% (active); in experiment [6] (at 50.0 µM) it was 94.1% (active).

As to `O=C(CCCSCCCC(=O)NNc1ccccc1)NNc1ccccc1`, the growth inhibition is 31% in experiment [1] (setting [7]); 88% (active) in experiment [1] (setting [8]); 96.2% (active) in experiment [1] (at 50.0 µM); 16% in experiment [2] (setting [7]); 95% (active) in experiment [2] (setting [8]); 40.7% in experiment [2] (at 50.0 µM). Moreover, the growth inhibition is 30% in experiment [3] (setting [7]); 94% (active) in experiment [3] (setting [8]); 87.4% (active) in experiment [3] (at 50.0 µM); 21% in experiment [4] (setting [7]); 92% (active) in experiment [4] (setting [8]); 86.7% (active) in experiment [4] (at 50.0 µM). Also, the growth inhibition in experiment [5] (setting [7]) is 45%; in experiment [5] (setting [8]), 98% (active); in experiment [5] (at 50.0 µM), 96.5% (active); in experiment [6] (setting [7]), 54%; in experiment [6] (setting [8]) it was 98% (active); in experiment [6] (at 50.0 µM), 97.8% (active).

On to `O=C1C(Cl)=C(N2C(=O)CCCC2=O)C(=O)c2ccccc21`, for which the growth inhibition in experiment [1] (setting [7]) is 100% (active); in experiment [1] (setting [8]), 99% (active); in experiment [1] (at 50.0 µM) it was 89.2% (active); in experiment [2] (setting [7]), 100% (active); in experiment [2] (setting [8]), 99% (active); in experiment [2] (at 50.0 µM) it was 90.2% (active). In addition, the growth inhibition was 100% (active) in experiment [3] (setting [7]); 99% (active) in experiment [3] (setting [8]); 91.5% (active) in experiment [3] (at 50.0 µM); 99% (active) in experiment [4] (setting [7]); 99% (active) in experiment [4] (setting [8]); 89.8% (active) in experiment [4] (at 50.0 µM). For the same compound, the growth inhibition is 100% (active) in experiment [5] (setting [7]); 99% (active) in experiment [5] (setting [8]); 89.1% (active) in experiment [5] (at 50.0 µM); 99% (active) in experiment [6] (setting [7]); 99% (active) in experiment [6] (setting [8]); 88.3% (active) in experiment [6] (at 50.0 µM).

Consider `O=C1NC(c2ccccc2)(c2ccccc2)C(=O)N1SC(Cl)(Cl)Cl`, for which the growth inhibition is 98% (active) in experiment [1] (setting [7]); 98% (active) in experiment [1] (setting [8]); 90.3% (active) in experiment [1] (at 50.0 µM); 100% (active) in experiment [2] (setting [7]); 99% (active) in experiment [2] (setting [8]); 89.3% (active) in experiment [2] (at 50.0 µM). The growth inhibition is 99% (active) in experiment [3] (setting [7]); 99% (active) in experiment [3] (setting [8]); 90.8% (active) in experiment [3] (at 50.0 µM); 99% (active) in experiment [4] (setting [7]); 99% (active) in experiment [4] (setting [8]); 89.7% (active) in experiment [4] (at 50.0 µM). Further, the growth inhibition is 99% (active) in experiment [5] (setting [7]); 98% (active) in experiment [5] (setting [8]); 88.5% (active) in experiment [5] (at 50.0 µM); 98% (active) in experiment [6] (setting [7]); 99% (active) in experiment [6] (setting [8]); 87.2% (active) in experiment [6] (at 50.0 µM).

For the compound `CCCCc1c2c(nc3c1CCc1cc4cc5c(nc4nc1-3)-c1nc3c(c(CCCC)c1CC5)CCCC3=O)C(=O)CCC2`, the growth inhibition in experiment [1] (setting [7]) is 71% (active); in experiment [1] (setting [8]), 97% (active); in experiment [1] (at 50.0 µM) it was 97.7% (active); in experiment [2] (setting [7]), 86% (active); in experiment [2] (setting [8]) it was 97% (active); in experiment [2] (at 50.0 µM) it was 97.2% (active). For the same compound, the growth inhibition in experiment [3] (setting [7]) is 54%; in experiment [3] (setting [8]) it was 97% (active); in experiment [3] (at 50.0 µM) it was 98% (active); in experiment [4] (setting [7]) it was 90% (active); in experiment [4] (setting [8]), 96% (active); in experiment [4] (at 50.0 µM), 95.9% (active). In addition, the growth inhibition was 97% (active) in experiment [5] (setting [7]); 96% (active) in experiment [5] (setting [8]); 97.2% (active) in experiment [5] (at 50.0 µM); 86% (active) in experiment [6] (setting [7]); 96% (active) in experiment [6] (setting [8]); 97.3% (active) in experiment [6] (at 50.0 µM).

These data come from PubChem BioAssay (NCI).
